Drawing on PubChem BioAssay (NCI), this text covers growth for seven compounds.

Common to all, as to assay: NCI-60 one-dose screen, 48 h (100 = growth as untreated, 0 = no growth, -100 = all killed)
What all share (settings): 10 µM unless noted

The subject of test [1] is HCT-15 colon.
Test [2] concerns HT29 colon.
The test system of test [3] is SNB-75 CNS.
For test [4], the system named is SNB-19 CNS.
The subject of test [5] is U251 CNS.
Test [6] concerns PC-3 prostate.
The test system of test [7] is SK-MEL-5 melanoma.
Test [8] deals with UACC-62 melanoma.
In test [9] the test system is LOX IMVI melanoma.
For test [10], the system named is SK-MEL-28 melanoma.
Test [11] deals with SK-MEL-2 melanoma.
The test system of test [12] is EKVX NSCLC.
For test [13], the system named is SN12C renal.
The test system of test [14] is UO-31 renal.
The subject of test [15] is TK-10 renal.
The test system of test [16] is ACHN renal.
The subject of test [17] is CAKI-1 renal.
In test [18] the test system is A498 renal.
The subject of test [19] is CCRF-CEM leukemia.
For test [20], the system named is MOLT-4 leukemia.

About 83,000 compounds went through this panel and 20% of them were active in at least one assay; those are over-represented in the sample as a whole.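 Compound tested at a single concentration for 48 hours in 96-well plates; a percent growth value below 10 was scored as active.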 Unmarked numbers belong to inactive results. Calls of active or inactive are those of the source.

As for `C=CCNc1nc(O)c(/C=C2\C=Nc3ncccc32)s1`, the growth in test [1] was 24.7%; in [2], 26.4%; in test [3], -67.3% (active); in [4], 11%; in [5], 0.764% (active); in test [6] it was 12.6%. In addition, the growth in [7] is 2.01% (active); in test [8], 9.75% (active); in [9], 0.553% (active); in [10], -2.4% (active); in test [11], -8.35% (active); in test [12], 30.5%. The growth in [13] was 24%; in test [14], 3.09% (active); in test [15] it was 1.67% (active); in test [16] it was -1.22% (active); in [17], 30.2%; in test [18], -34.5% (active). Further, the results for the growth in test [19] and in [20] were 7.13% (active) and 5.78% (active), respectively.

As to `CC(=O)c1ccc(Nc2nccc(-c3ccc(Cl)cc3)n2)cc1`, the growth was 82.3% in [1]; 86.2% in test [2]; 105% in [3]; 98% in test [4]; 78.4% in test [5]; 89.6% in test [6]. For the same compound, the growth in test [7] was 102%; in test [8], 86.5%; in [9] it was 90.7%; in test [10] it was 113%; in [11], 98.1%; in test [12], 99.2%. Moreover, the growth was 100% in test [13]; 93.1% in test [14]; 85.5% in test [15]; 92.3% in test [16]; 92.6% in test [17]; 7.16% (active) in test [18]. Also, the growth in test [19] is 84.4%; in test [20], 83.8%.

Regarding `O=c1c(/C=C/c2c(O)ccc3ccccc23)nnc2sc(-c3cccc([N+](=O)[O-])c3)nn12`, the growth was 29.1% in test [1]; 88.8% in test [2]; 51.7% in test [3]; 50% in test [4]; 0.449% (active) in test [5]; 52.7% in [6]. Moreover, the growth in [7] was 65.2%; in test [8], 32.5%; in test [9] it was 33.7%; in [10] it was 54.1%; in test [11], 79.2%; in test [12], 54.4%. Besides, the growth in test [13] is 45.9%; in test [14], 20.1%; in test [15], 83.1%; in test [16], 31.7%; in test [17], 24.9%; in test [18], 50.5%. Moreover, the growth was 18.6% in [19] and 25.9% in [20].

In the case of `O=C(CSc1nc(-c2ccccc2)cn1-c1ccc(Cl)cc1)c1ccc([N+](=O)[O-])cc1`, the growth was 76.1% in [1]; 56.1% in test [2]; 93.8% in [3]; 90.8% in [4]; 93.3% in [5]; 73.2% in [6]. Further, the growth in test [7] was 80.8%; in [8], 66.2%; in test [9], 96.1%; in test [10], 89%; in test [11] it was 86.9%; in test [12] it was 92.7%. Moreover, the growth in test [13] is 86.5%; in test [14] it was 59.7%; in test [15], 96.4%; in test [16] it was 95.1%; in test [17], 89%; in [18], 74.6%. Also, the figures for the growth in [19] and in [20] were 83.2% and 68.4%, respectively.

In the case of `O=C1C(Nc2ccc(Br)cc2)=C(I)C(=O)c2ncccc21`, the growth was 6.76% (active) in test [1]; 54.7% in [2]; 26.4% in test [3]; 68.3% in [4]; 32% in test [5]; 39.3% in [6]. Further, the growth in test [7] is -17.7% (active); in test [8] it was 9.48% (active); in test [9] it was -3% (active); in test [10], 63.7%; in test [11], 79.2%; in [12], 77.6%. Further, the growth in test [13] was 1.34% (active); in [14], -38.4% (active); in [15], 70.7%; in test [16] it was -20.1% (active); in [17], 18.6%; in [18] it was 96%. In addition, the values for the growth in [19] and in test [20] were 8.63% (active) and -2.02% (active), respectively.

For `CC(C)n1nc(-c2ccc3oc(N)nc3c2)c2c(N)ncnc21`, the growth in [1] is 0.972% (active); in test [2] it was 4.07% (active); in [3], -51.4% (active); in test [4] it was 0.364% (active); in test [5], 1.15% (active); in test [6], 0.237% (active). Moreover, the growth in test [7] is -40.3% (active); in test [8], -45% (active); in test [9] it was -16.4% (active); in test [10] it was -24% (active); in test [11], -19.5% (active); in [12], -27.2% (active). Also, the growth was 3.13% (active) in test [13]; -20.9% (active) in test [14]; -30.4% (active) in test [15]; -14% (active) in test [16]; 2.4% (active) in test [17]; -50.4% (active) in test [18]. For the same compound, the results for the growth in [19] and in test [20] were 11.7% and 6.39% (active), respectively.

With `Nc1nc(N)c2c(n1)NC(c1cccc(Nc3ccnc4cc(C(F)(F)F)ccc34)c1)CC(c1ccc(Cl)cc1)=N2` (stereo not given), the growth was 20.3% in [1]; 10.6% in test [2]; 47.9% in [3]; 62.8% in [4]; 36.7% in test [5]; 32.4% in test [6]. In addition, the growth in test [7] is 47.2%; in [8], 76.3%; in test [9], 37.5%; in test [10] it was 80.7%; in test [11] it was 42.7%; in test [12] it was 50.8%. The growth was 63.9% in [13]; 62.7% in test [14]; 87.4% in test [15]; 72.7% in [16]; 45.5% in [17]; 82% in test [18]. The figures for the growth in test [19] and in test [20] were 19.2% and 7.52% (active), respectively.
